# ATG4B inh = blocks human ATG4B protease cleavage of LC3 substrate; Q9Y4P1; ATG4B cleavage of LC3-PLA2, NBD-HPC fluorescence, 1 h; inhibition, % at 8.33 µM; 340,000 tested, 0.51% active; AID 504462; in the data active means inhibition above about 40%
# CR mimetic SO = caloric restriction mimetics inhibiting age-related superoxide in yeast | S. cerevisiae aged cells, superoxide DHE fluorescence; hits give low values | superoxide response (% of plate mean), % at 10 µM | 330,000 tested, 0.18% active;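 active means superoxide response under a set limit, about three screen SD below normal, cut at about 65% in these data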;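 further: yeast aged for seven days with compound at 30 °C before DHE staining; 100% = average MFI of all compound-treated wells on the plate with controls excluded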
# Efflux pump inh = inhibitors of Candida antifungal efflux pumps expressed in yeast; S. cerevisiae Candida pump triplex, Nile Red efflux; inhibition, % at 10 µM; 330,000 tested, 0.44% active;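 active means plate passing quality check with inhibition over a set limit, or well fluorescence over plate mean plus 4 SD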;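 further: Nile Red retained in pooled yeast measured as flow cytometry median fluorescence; 0% = buffer negative control and 100% = Enniatin B positive control; higher means more Nile Red kept so more efflux inhibition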
# GRK2 inh = blocks RNA aptamer binding to human GRK2; 330,000 tested, 0.59% active; P25098; inhibition of aptamer binding, % at 10 µM; bead flow cytometry, FAM-aptamer displacement from GRK2;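 active means inhibition of aptamer binding above 40%, roughly 3 SD of noise, on plates passing a quality check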;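 further: median bead fluorescence of bound FAM aptamer so fluorescent compounds give negative values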
# GRK2 inh confirm = confirmation of human GRK2 inhibitors displacing RNA aptamer; bead-bound GRK2, FAM-aptamer displacement, flow cytometry; shares compounds with GRK2 inh; 2,000 tested, 4% active; aptamer displacement, % at 10 µM;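 active means aptamer displacement above 40%, near three times the noise of non-fluorescent compounds, on plates passing quality checks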;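 further: negative values mostly reflect intrinsic compound fluorescence rather than true enhancement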
# FAM quench CP1 = quenches fluorescent RNA aptamer, GRK2 hit artifact. fluorescence response (% of DMSO), % at 10 µM. 2,000 tested, under 10 active. Carboxyfluorescein RNA aptamer on beads, flow cytometry quenching; hits give low values. shares compounds with GRK2 inh;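 active means compounds that quench the bead-bound fluorescent RNA probe, cutting fluorescence to under half of the solvent control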;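 further: counterscreen run without GRK2 so only probe quenching by compound is measured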
# GRK2 CP2 = human GRK2 inhibition confirmation, cherry pick 2 | shares compounds with GRK2 inh | bead-bound GRK2, FAM-aptamer displacement, flow cytometry | inhibition of aptamer binding, % at 10 µM | 360 tested, under 10 active;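 active means inhibition of aptamer binding above 40%, about triple the noise seen with nonglowing compounds, on plates passing quality control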;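 further: negative values mostly come from compounds that fluoresce themselves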
# FAM quench CP2 = aptamer fluorescence quenching in GRK2 counter-screen | 360 tested, under 10 active | fluorescence response vs DMSO, % at 10 µM | shares compounds with GRK2 inh | carboxyfluorescein RNA aptamer beads, flow cytometry quenching; hits give low values;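 active means response vs DMSO under 50%, meaning signal dropped by over half, treated as fluorescence quencher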;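 further: labelled aptamer on streptavidin beads without GRK2 as a quench counter-screen; 100% = bead fluorescence of DMSO wells and lower means quenching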
# Numbers without * were called inactive; . = no result shown. Compounds with a hit are over-represented: about 1.6% of the library has one in this group of screens.
SMILES,ATG4B inh,CR mimetic SO,Efflux pump inh,GRK2 inh,GRK2 inh confirm,FAM quench CP1,others
N#Cc1ccccc1NC(=O)C(=O)NCCCN1CCCC1=O,-10,102,0,0,.,.,
CCC(=O)c1ccc(OCC(O)CN2CCc3ccccc3C2)cc1 (configuration not stated),-3,103,0,54*,-1,103,
Cc1ccc2c(c1)n([O-])c1c([n+]2=O)CCCC1,-7,81,0,52*,-5,103,
O=C1CCCN1S(=O)(=O)c1ccc(F)cc1,2,95,0,0,.,.,
CC1CC(C)CN(C(=O)c2cc(S(=O)(=O)N3CCCCC3)ccc2Cl)C1 (configuration not stated),5,97,0,0,.,.,
CN(C(=O)CSc1nnc(COc2ccccc2F)n1N)C1CCS(=O)(=O)C1 (configuration not stated),-7,106,0,0,.,.,
COc1ccc(-c2cc(C)no2)cc1S(=O)(=O)N1CCCN(Cc2ccccc2Cl)C1,39,84,0,0,.,.,
CCOC(=O)c1c(-c2ccc(C)cc2)csc1NC1=NS(=O)(=O)c2ccccc21,-8,102,0,5,.,.,
COc1ccc(C(=O)O)cc1N1C(=O)Nc2ccccc2N1O,1,82,0,78*,0,100,
COc1cc(OC)c(OC)cc1/C=N/NC(=O)CSc1ccccc1F,-3,97,0,90*,4,95,
CC1Sc2ccc(S(=O)(=O)CCC(=O)Nc3cc(F)ccc3F)cc2NC1=O (configuration not stated),-4,112,0,0,.,.,GRK2 CP2=-2;FAM quench CP2=102
COc1ccc(CN2CCN(C3CCC3)CC2CCO)c(F)c1 (configuration not stated),3,99,0,4,.,.,
O=C(COc1ccc(Br)cc1Cl)c1ccc[nH]1,-2,113,0,18,.,.,
O=C(COC(=O)CCc1nc2ccccc2n1-c1ccccc1)Nc1cccc(Cl)c1,25,98,0,0,.,.,
CNC(=S)N1CCC(c2nc3ccccc3s2)CC1,1,112,0,2,.,.,
COCCNC(=O)c1ccc(Cl)c(S(=O)(=O)Nc2cccc(C)c2C)c1,-2,89,0,65*,.,.,GRK2 CP2=22;FAM quench CP2=99
CCN(CC)S(=O)(=O)c1cc(NC(=O)CSCc2c(C)noc2C)ccc1C,-1,102,0,0,.,.,
CN(Cc1ccccc1)C(=O)c1ccc(NC(=O)Cc2ccc(NC(=O)C3CCCN(C(=O)C4CC4)C3)cc2)cc1 (configuration not stated),1,.,.,.,.,.,
Cc1c(C(=O)N2CC[C@@H](N3CCC(O)CC3)[C@H](O)C2)[nH]c2ccc(Cl)cc12,14,91,0,0,.,.,
O=S(=O)(c1ccc(F)cc1)N1CCCNCC1,-2,96,0,0,-13,104,
CCN(c1cccc(C)c1)S(=O)(=O)c1c(C)[nH]c(C)c1C(=O)N1CCCCC1,-3,74,0,1,.,.,
O=C(COC(=O)c1ccc(OC(F)(F)F)cc1)NCCN1C(=O)CSC1=O,-12,116,0,0,.,.,
O=C(NCc1cnn(-c2ccc(F)cc2)c1)C1CCC(=O)N(C2CC2)C1 (configuration not stated),5,107,0,4,.,.,
CCOC(=O)Cc1ncccc1C(=O)Nc1ccc(Oc2ccccc2)cc1,-2,91,0,5,.,.,
O=C1CCCC2=C1C(Cc1ccccc1)C1=C(CCCC1=O)O2,7,92,0,0,.,.,
COc1cc(/C=C/C(=O)Nc2ccc(S(=O)(=O)Nc3onc(C)c3C)cc2)cc(OC)c1OC,-9,.,.,.,.,.,

# Screening data as filed in PubChem.
